Measured values published in the supplement of paper PMC7595190.

Key:
Experiment in all cases: CellTox Green cytotoxicity fluorescence relative to DMSO vehicle (fold of vehicle RFU); higher = more cell death (loss of membrane integrity), active = 2 or more
CMK = tested on: CMK
In short: (§1)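 Single compounds from the Selleckchem apoptosis library were applied at final 0.01, 0.1 and 1 µM (0.1% DMSO vehicle) to MV4-11, CMK and Kasumi-1 cells seeded at 4.0 × 10^4 cells per well with CellTox Green reagent. After incubation at 37 °C, 5% CO2, fluorescence was read at 24, 48 and 72 h. Cytotoxicity, meaning loss of membrane integrity, is shown as fold of the DMSO vehicle signal.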

Kasumi-1 = tested on: Kasumi-1
In short: as §1

MV4-11 = tested on: MV4-11
In short: as §1

Measured: CellTox Green cytotoxicity fluorescence

Cc1nc(Nc2ncc(C(=O)Nc3c(C)cccc3Cl)s2)cc(N2CCN(CCO)CC2)n1 [Dasatinib Monohydrate]
inactive: CMK; 0.01 µM, 24 h 1.01 | CMK; 0.01 µM, 48 h 1.02 | CMK; 0.01 µM, 72 h 1.07 | CMK; 0.1 µM, 24 h 1.02 | CMK; 0.1 µM, 48 h 1.04 | CMK; 0.1 µM, 72 h 0.987 | CMK; 1 µM, 24 h 1 | CMK; 1 µM, 48 h 1.05 | CMK; 1 µM, 72 h 1.09 | Kasumi-1; 0.01 µM, 24 h 1.03 | Kasumi-1; 0.01 µM, 48 h 1.09 | Kasumi-1; 0.01 µM, 72 h 1.13 | Kasumi-1; 0.1 µM, 24 h 1.02 | Kasumi-1; 0.1 µM, 48 h 1.15 | Kasumi-1; 0.1 µM, 72 h 1.23 | Kasumi-1; 1 µM, 24 h 0.928 | Kasumi-1; 1 µM, 48 h 1.13 | Kasumi-1; 1 µM, 72 h 1.24

CN[C@@H](C)C(=O)N[C@H](C(=O)N1CCC[C@H]1C(=O)Nc1snnc1-c1ccccc1)C1CCCCC1
inactive: CMK; 0.01 µM, 24 h 0.986 | CMK; 0.01 µM, 48 h 0.984 | CMK; 0.01 µM, 72 h 0.983 | CMK; 0.1 µM, 24 h 1.01 | CMK; 0.1 µM, 48 h 1 | CMK; 0.1 µM, 72 h 1.02 | CMK; 1 µM, 24 h 1.01 | CMK; 1 µM, 48 h 1.02 | CMK; 1 µM, 72 h 0.959 | Kasumi-1; 0.01 µM, 24 h 0.983 | Kasumi-1; 0.01 µM, 48 h 0.949 | Kasumi-1; 0.01 µM, 72 h 0.94 | Kasumi-1; 0.1 µM, 24 h 1.01 | Kasumi-1; 0.1 µM, 48 h 1.03 | Kasumi-1; 0.1 µM, 72 h 1.07 | Kasumi-1; 1 µM, 24 h 0.988 | Kasumi-1; 1 µM, 48 h 1.04 | Kasumi-1; 1 µM, 72 h 1.1

CCO[C@@H]1OC(=O)C[C@@H]1NC(=O)[C@@H]1CCCN1C(=O)[C@@H](NC(=O)c1ccc(N)c(Cl)c1)C(C)(C)C
inactive: CMK; 0.01 µM, 24 h 0.989 | CMK; 0.01 µM, 48 h 0.988 | CMK; 0.01 µM, 72 h 1 | CMK; 0.1 µM, 24 h 0.971 | CMK; 0.1 µM, 48 h 0.981 | CMK; 0.1 µM, 72 h 0.995 | CMK; 1 µM, 24 h 0.96 | CMK; 1 µM, 48 h 0.975 | CMK; 1 µM, 72 h 1.03 | Kasumi-1; 0.01 µM, 24 h 0.954 | Kasumi-1; 0.01 µM, 48 h 0.953 | Kasumi-1; 0.01 µM, 72 h 0.948 | Kasumi-1; 0.1 µM, 24 h 0.98 | Kasumi-1; 0.1 µM, 48 h 0.961 | Kasumi-1; 0.1 µM, 72 h 0.948 | Kasumi-1; 1 µM, 24 h 0.997 | Kasumi-1; 1 µM, 48 h 1.02 | Kasumi-1; 1 µM, 72 h 1.03 | MV4-11; 0.01 µM, 24 h 0.972 | MV4-11; 0.01 µM, 48 h 0.981 | MV4-11; 0.01 µM, 72 h 0.987 | MV4-11; 0.1 µM, 24 h 0.995 | MV4-11; 0.1 µM, 48 h 0.989 | MV4-11; 0.1 µM, 72 h 0.996 | MV4-11; 1 µM, 24 h 1 | MV4-11; 1 µM, 48 h 1 | MV4-11; 1 µM, 72 h 1.01

CC(C)[C@H](CO)Nc1nc(Nc2cccc(Cl)c2)c2ncn(C(C)C)c2n1 [Purvalanol A]
inactive: CMK; 0.01 µM, 24 h 0.988 | CMK; 0.01 µM, 48 h 1 | CMK; 0.01 µM, 72 h 1 | CMK; 0.1 µM, 24 h 0.992 | CMK; 0.1 µM, 48 h 1 | CMK; 0.1 µM, 72 h 0.965 | CMK; 1 µM, 24 h 0.987 | CMK; 1 µM, 48 h 1.02 | CMK; 1 µM, 72 h 1.02 | Kasumi-1; 0.01 µM, 24 h 0.997 | Kasumi-1; 0.01 µM, 48 h 0.989 | Kasumi-1; 0.01 µM, 72 h 0.974 | Kasumi-1; 0.1 µM, 24 h 0.983 | Kasumi-1; 0.1 µM, 48 h 0.965 | Kasumi-1; 0.1 µM, 72 h 0.974 | Kasumi-1; 1 µM, 24 h 0.928 | Kasumi-1; 1 µM, 48 h 0.948 | Kasumi-1; 1 µM, 72 h 0.923 | MV4-11; 0.01 µM, 24 h 1.01 | MV4-11; 0.01 µM, 48 h 1.02 | MV4-11; 0.01 µM, 72 h 1.03 | MV4-11; 0.1 µM, 24 h 1.03 | MV4-11; 0.1 µM, 48 h 1.04 | MV4-11; 0.1 µM, 72 h 1.04 | MV4-11; 1 µM, 24 h 1 | MV4-11; 1 µM, 48 h 1.06 | MV4-11; 1 µM, 72 h 1.07

COc1nc(OCc2cccc(-c3ccccc3)c2C)ccc1CNCCNC(C)=O [PD-1/PD-L1 inhibitor 2]
inactive: CMK; 0.01 µM, 24 h 1.01 | CMK; 0.01 µM, 48 h 0.96 | CMK; 0.01 µM, 72 h 0.968 | CMK; 0.1 µM, 24 h 0.99 | CMK; 0.1 µM, 48 h 0.951 | CMK; 0.1 µM, 72 h 0.928 | CMK; 1 µM, 24 h 0.99 | CMK; 1 µM, 48 h 0.983 | CMK; 1 µM, 72 h 0.956 | Kasumi-1; 0.01 µM, 24 h 1 | Kasumi-1; 0.01 µM, 48 h 0.98 | Kasumi-1; 0.01 µM, 72 h 0.994 | Kasumi-1; 0.1 µM, 24 h 0.997 | Kasumi-1; 0.1 µM, 48 h 1.02 | Kasumi-1; 0.1 µM, 72 h 1.01 | Kasumi-1; 1 µM, 24 h 0.978 | Kasumi-1; 1 µM, 48 h 1 | Kasumi-1; 1 µM, 72 h 0.999 | MV4-11; 0.01 µM, 24 h 1.02 | MV4-11; 0.01 µM, 48 h 0.96 | MV4-11; 0.01 µM, 72 h 1 | MV4-11; 0.1 µM, 24 h 0.984 | MV4-11; 0.1 µM, 48 h 0.959 | MV4-11; 0.1 µM, 72 h 0.944 | MV4-11; 1 µM, 24 h 0.985 | MV4-11; 1 µM, 48 h 1 | MV4-11; 1 µM, 72 h 1.01

C=CC(=O)N1CCC(Oc2cc3c(Nc4ccc(Cl)c(Cl)c4F)ncnc3cc2OC)CC1 [Poziotinib]
inactive: CMK; 0.01 µM, 24 h 1.02 | CMK; 0.01 µM, 48 h 1.01 | CMK; 0.01 µM, 72 h 1.02 | CMK; 0.1 µM, 24 h 1.03 | CMK; 0.1 µM, 48 h 1.02 | CMK; 0.1 µM, 72 h 1.02 | CMK; 1 µM, 24 h 0.999 | CMK; 1 µM, 48 h 1 | CMK; 1 µM, 72 h 0.915 | Kasumi-1; 0.01 µM, 24 h 0.992 | Kasumi-1; 0.01 µM, 48 h 0.982 | Kasumi-1; 0.01 µM, 72 h 0.982 | Kasumi-1; 0.1 µM, 24 h 1.03 | Kasumi-1; 0.1 µM, 48 h 1.02 | Kasumi-1; 0.1 µM, 72 h 1.02 | Kasumi-1; 1 µM, 24 h 0.994 | Kasumi-1; 1 µM, 48 h 1 | Kasumi-1; 1 µM, 72 h 1.04

CC1(C)CCC(c2ccc(Cl)cc2)=C(CN2CCN(c3ccc(C(=O)NS(=O)(=O)c4ccc(N[C@H](CCN5CCOCC5)CSc5ccccc5)c(S(=O)(=O)C(F)(F)F)c4)cc3)CC2)C1 [Navitoclax]
inactive: CMK; 0.01 µM, 24 h 0.932 | CMK; 0.01 µM, 48 h 0.931 | CMK; 0.01 µM, 72 h 0.932 | CMK; 0.1 µM, 24 h 1.24 | CMK; 0.1 µM, 48 h 1.36 | CMK; 0.1 µM, 72 h 1.36 | CMK; 1 µM, 24 h 1.62 | Kasumi-1; 0.01 µM, 24 h 1.04 | Kasumi-1; 0.01 µM, 48 h 1 | Kasumi-1; 0.01 µM, 72 h 1.05 | Kasumi-1; 0.1 µM, 24 h 1.22 | Kasumi-1; 0.1 µM, 48 h 1.53 | Kasumi-1; 0.1 µM, 72 h 1.7 | Kasumi-1; 1 µM, 24 h 1.57 | MV4-11; 0.01 µM, 24 h 0.946 | MV4-11; 0.01 µM, 48 h 1.02 | MV4-11; 0.01 µM, 72 h 1.07 | MV4-11; 0.1 µM, 24 h 1.04 | MV4-11; 0.1 µM, 48 h 1.41 | MV4-11; 0.1 µM, 72 h 1.67 | MV4-11; 1 µM, 24 h 1.32
active: CMK; 1 µM, 48 h 2.39 | CMK; 1 µM, 72 h 2.07 | Kasumi-1; 1 µM, 48 h 2.07 | Kasumi-1; 1 µM, 72 h 2.11 | MV4-11; 1 µM, 48 h 2.56 | MV4-11; 1 µM, 72 h 2.63
